# High-throughput results deposited in PubChem by Small Molecule Screening Facility, UW Madison.
# The sample as a whole holds a higher share of hits than the screen did.
# RMI-FANCM inh – inhibitors of human RMI core complex binding to FANCM MM2 | Fluorescence polarization, RMI core complex with F-MM2 peptide; hits give low values | FP signal (polarization) at 33 µM | 0.58% of 70,000 active | AID 1159607; in the data active = FP signal below about 40
# * = called active by the depositor; ! = repeats disagree.
SMILES,RMI-FANCM inh
Cc1csc(CN2CCN(C(=O)COc3ccccc3)CC2)n1,61
Cc1ccc(C2(O)C[N+]3=C(SCCC3)N2Cc2ccccc2)cc1 (centres undefined),78
COc1cc2c(cc1OC)[C@@H]1C(=O)c3ccc4c(c3O[C@@H]1CO2)CC(C(C)C)O4 (some centres undefined),55
C[C@H](Cc1ccc2c(c1)OC(C(=O)O)(C(=O)O)O2)NC[C@H](O)c1cccc(Cl)c1,47
NC1=NC(=O)C(c2ccccc2)O1 (centres undefined),17*
O=Cc1cc2c(cc1O)OCO2,58
C=C(C)[C@H]1Cc2c(ccc3c2O[C@@H]2COc4cc(OC)c(OC)cc4[C@@H]2C3=O)O1,56
N#Cc1ccc(Cl)cc1NC(=O)c1cccn(Cc2cccc(F)c2)c1=O,60
CC[C@@H](CO)NC(=O)[C@@H]1C=C2c3cccc4c3c(cn4C)C[C@H]2N(C)C1,37
CC[C@@H](CO)NC(=O)[C@@H]1C=C2c3cccc4[nH]cc(c34)C[C@H]2N(C)C1,4*!
O=C(c1ccccc1)c1cc(Cl)ccc1NC(=O)c1coc2ccccc2c1=O,63
NC(=O)c1ccccc1NC(=O)c1cccn(Cc2cccc(C(F)(F)F)c2)c1=O,55
COc1ccc(Br)cc1/C=C/[N+](=O)[O-],59
COc1ccc2c3c([nH]c2c1)C(C)=NCC3,35*!
COc1ccc2c(c1)[nH]c1c(C)nccc12,67
NCCc1cccc(O)c1,19*
Cc1ccc(NC(=O)c2cccn(Cc3ccccc3Cl)c2=O)cc1C,55
NC(Cc1cc(O)c(O)cc1O)C(=O)O (centres undefined),-4*
Cc1csc(CN2CCN(C(=O)Cc3ccc(Cl)cc3)CC2)n1,60
CC[C@@H](C(N)=O)N1CCCC1=O,26*
CCOc1ccc(-n2c(=S)[nH]c3c(Br)cc(Br)cc3c2=O)cc1,62
CN1CCN(c2ccc(CNS(C)(=O)=O)cc2)CC1,58
CCSc1nnc(NC(=O)c2cccn(Cc3ccc(F)cc3)c2=O)s1,53
COc1ccc2nc(N(CCN(C)C)C(=O)Cc3cccc4ccccc34)sc2c1,76
CC(=O)C1CC[C@H]2C3CC[C@H]4C[C@H](O)CC[C@]4(C)C3CC[C@]12C (some centres undefined),60
CC(C)c1ccc(OCC(=O)N2CCN(Cc3nc(-c4ccco4)cs3)CC2)cc1,61
COc1cc(CCN)ccc1O,57
CC(C)(C)c1ccc(C(=O)Nc2ccc3c(C(F)(F)F)cc(=O)oc3c2)cc1,53
CNC(=O)O/N=C\c1nn(C)cc1Br,54
CN[C@@H]1[C@@H](O)[C@H](O[C@@H]2[C@@H](O)[C@H](O[C@@H]3O[C@H]([C@@H](C)NC)CC[C@H]3N)[C@@H](N)C[C@H]2N)OC[C@]1(C)O (tested in a mixture with another compound),54
